About 83,000 compounds went through this panel and 20% of them were active in at least one assay; those are over-represented in the sample as a whole.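 A percent growth of 40 corresponds to 60% growth inhibition; 0 means no net growth; -100 means all cells died. Active threshold: below 10.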 A number with no mark means an inactive call. Active and inactive are the calls of the source.

The values below come from PubChem BioAssay (NCI).

Test systems include NCI-H23 lung; NCI-H226 lung; NCI-H322M lung; HOP-62 NSCLC; NCI-H460 lung; HOP-92 NSCLC; NCI-H522 lung; A549/ATCC NSCLC; 786-0 renal; COLO 205 colon; DU-145 prostate; K-562 leukemia; MALME-3M melanoma; MDA-MB-231 breast; RXF 393 renal; SF-268 CNS; SF-295 CNS; SF-539 CNS; UACC-257 melanoma; M14 melanoma.
Holding throughout (assay): NCI-60 one-dose screen, 48 h (100 = growth as untreated, 0 = no growth, -100 = all killed)
What all share (settings): 10 µM unless noted

As for `CCOC(=O)n1cc(-c2nonc2-c2cn(C(=O)OCC)c3ccc(Br)cc23)c2ccccc21`, the growth with NCI-H23 lung was 67.9%; in the test with NCI-H226 lung, 79.4%; in the test on NCI-H322M lung it was 70%; in the test on HOP-62 NSCLC, 72.3%; with NCI-H460 lung, 81.6%; in the test with HOP-92 NSCLC, 63.2%. Further, the growth with NCI-H522 lung is 70.6%; with A549/ATCC NSCLC, 74.4%; in the test with 786-0 renal, 90.6%; with COLO 205 colon, 84.2%; in the test with DU-145 prostate, 93.9%; in the test on K-562 leukemia, 78%. Moreover, the growth in the test on MALME-3M melanoma is 83%; with MDA-MB-231 breast it was 74%; in the test on RXF 393 renal it was 94.2%; in the test on SF-268 CNS, 82%; in the test with SF-295 CNS it was 72.4%; with SF-539 CNS it was 98.4%. Moreover, the growth in the test on UACC-257 melanoma was 93.6%; with M14 melanoma, 78.8%.
Take `NC(N)=NCCCCCNc1noc(Cc2c[nH]c3cc(Br)ccc23)n1`: the growth with NCI-H23 lung is 64%; in the test on NCI-H226 lung it was 63.2%; in the test on NCI-H322M lung it was 77.3%; in the test with HOP-62 NSCLC, 58.3%; in the test with NCI-H460 lung it was 68%; in the test on HOP-92 NSCLC, 16.2%. For the same compound, the growth was 47.8% in the test on NCI-H522 lung; 65.3% in the test on A549/ATCC NSCLC; 91.7% with 786-0 renal; 64.7% in the test on COLO 205 colon; 92.8% in the test with DU-145 prostate; 86.4% in the test on K-562 leukemia. The growth in the test on MALME-3M melanoma was 47.8%; with MDA-MB-231 breast it was 69.4%; with RXF 393 renal, 78.3%; in the test with SF-268 CNS, 33.3%; in the test on SF-295 CNS it was 80.2%; in the test with SF-539 CNS it was 71.8%. The growth in the test with UACC-257 melanoma is 65.7%; in the test on M14 melanoma, 73.6%.
As for `Cn1c(=O)cc2c3c(c(NCCCO)ccc31)C(=O)c1ccccc1-2`, the growth was 47.2% with NCI-H23 lung; 38.4% in the test on NCI-H226 lung; 41.4% in the test on NCI-H322M lung; 43.8% with HOP-62 NSCLC; 16.8% in the test on NCI-H460 lung; 74.8% in the test with HOP-92 NSCLC. The growth in the test on NCI-H522 lung was 22.2%; in the test on A549/ATCC NSCLC it was 33.5%; in the test with 786-0 renal, 38.6%; with COLO 205 colon, 27.8%; in the test on DU-145 prostate, 45.4%; in the test with K-562 leukemia, 38.1%. Further, the growth was 27.3% in the test on MALME-3M melanoma; 58.1% with MDA-MB-231 breast; 42.6% with RXF 393 renal; 42.3% in the test on SF-268 CNS; 42.8% in the test on SF-295 CNS; 50% with SF-539 CNS. The results for the growth with UACC-257 melanoma and in the test with M14 melanoma were 64.2% and 55.3%, respectively.
As for `COc1ccc(OC)c(-c2nc(SCC(=O)c3ccc(C#N)cc3)[nH]c(=O)c2C#N)c1`, the growth with NCI-H23 lung is 98.1%; in the test on NCI-H226 lung it was 101%; in the test with NCI-H322M lung it was 105%; in the test on HOP-62 NSCLC it was 99.7%; with NCI-H460 lung, 112%; in the test on HOP-92 NSCLC it was 99%. Also, the growth is 90.4% in the test on NCI-H522 lung; 103% with A549/ATCC NSCLC; 101% in the test with 786-0 renal; 86.9% in the test with COLO 205 colon; 99.6% in the test on DU-145 prostate; 111% in the test with K-562 leukemia. Moreover, the growth with MALME-3M melanoma was 97.8%; with MDA-MB-231 breast, 101%; in the test on RXF 393 renal, 105%; with SF-268 CNS, 93.3%; in the test with SF-295 CNS, 99.5%; with SF-539 CNS, 93.8%. Also, the growth in the test on UACC-257 melanoma was 99.9%; in the test on M14 melanoma it was 91.7%.
In the case of `O=C1c2c(c3c4ccccc4[nH]c3c3ccc4ccccc4c23)C(=O)N1CCN1CCNCC1`, the growth in the test on NCI-H23 lung was 72.4%; with NCI-H226 lung, 76%; in the test with NCI-H322M lung it was 89.2%; with HOP-62 NSCLC, 61.3%; in the test with NCI-H460 lung it was -69.2% (active); in the test with HOP-92 NSCLC, 78.3%. The growth in the test with NCI-H522 lung is 66.2%; in the test on A549/ATCC NSCLC, -21% (active); in the test with 786-0 renal it was 79.7%; in the test with COLO 205 colon, 79.1%; in the test with DU-145 prostate, 8.13% (active); with K-562 leukemia, -41.5% (active). Also, the growth was 80.7% in the test with MALME-3M melanoma; -66.8% (active) with MDA-MB-231 breast; 91.6% with RXF 393 renal; 80.1% in the test with SF-268 CNS; 89.4% in the test on SF-295 CNS; 82.6% in the test with SF-539 CNS. The growth is 109% in the test on UACC-257 melanoma and 6.23% (active) in the test on M14 melanoma.
As for `N#Cc1ccc2c(c1)C(=O)c1c-2n(CCCN)c(=O)c2cc([N+](=O)[O-])ccc12`, the growth was -57.6% (active) in the test with NCI-H23 lung; -71.6% (active) in the test with NCI-H226 lung; -81.5% (active) with NCI-H322M lung; -89.5% (active) in the test on HOP-62 NSCLC; -100% (active) in the test with NCI-H460 lung; -2.3% (active) in the test with HOP-92 NSCLC. In addition, the growth in the test on NCI-H522 lung is -72.2% (active); with A549/ATCC NSCLC, -100% (active); with 786-0 renal, -90% (active); in the test with COLO 205 colon, -100% (active); in the test with DU-145 prostate it was -100% (active); in the test on K-562 leukemia, -100% (active). For the same compound, the growth with MALME-3M melanoma was -82.3% (active); with MDA-MB-231 breast it was -100% (active); with RXF 393 renal, -87.9% (active); in the test with SF-268 CNS it was -92.1% (active); in the test with SF-295 CNS it was -73.9% (active); with SF-539 CNS it was -98.2% (active). The growth in the test with UACC-257 melanoma and in the test with M14 melanoma was -100% (active) throughout.
With `Cc1ccc(Nn2c(SCC(=O)Nc3nc(-c4ccccc4)cs3)nc(C)c2C)cc1`, the growth was 39.4% in the test with NCI-H23 lung; 46.3% with NCI-H226 lung; 96% in the test on NCI-H322M lung; 73.1% with HOP-62 NSCLC; 78.1% in the test with NCI-H460 lung; 59.9% with HOP-92 NSCLC. The growth with NCI-H522 lung was 49.7%; in the test on A549/ATCC NSCLC, 46.3%; in the test with 786-0 renal, 82.3%; in the test with COLO 205 colon, 27.1%; with DU-145 prostate, 83.4%; with K-562 leukemia, 37.7%. For the same compound, the growth is 92% with MALME-3M melanoma; 46% in the test with MDA-MB-231 breast; 61.5% in the test on RXF 393 renal; 81.7% in the test on SF-268 CNS; 46.1% with SF-295 CNS; 73.7% in the test on SF-539 CNS. The growth with UACC-257 melanoma is 54.1%; in the test on M14 melanoma it was 77%.
On to `CCCCNC(=O)Oc1ccc(/C(=C(/C)Cc2ccc(OC)cc2)c2ccc(OCCN3CCCC3)cc2)cc1`, for which the growth is 85.9% with NCI-H23 lung; 94.7% in the test on NCI-H226 lung; 81.6% in the test with NCI-H322M lung; 79.1% in the test on HOP-62 NSCLC; 17.7% with NCI-H460 lung; 49% in the test with HOP-92 NSCLC. Besides, the growth in the test on NCI-H522 lung is 55.5%; in the test with A549/ATCC NSCLC, 48.7%; with 786-0 renal, 59.8%; in the test on COLO 205 colon it was -57.4% (active); in the test with DU-145 prostate, 80.1%; in the test on K-562 leukemia, -27.8% (active). In addition, the growth in the test with MALME-3M melanoma was 58.8%; in the test with MDA-MB-231 breast it was 69%; with RXF 393 renal, 57%; with SF-268 CNS it was 71.8%; in the test with SF-295 CNS, 69.7%; in the test with SF-539 CNS, 86.1%. Also, the results for the growth with UACC-257 melanoma and in the test with M14 melanoma were 43.1% and -64.6% (active), respectively.
